# From PubChem BioAssay (NCATS)
# Inconclusive results are not listed. Entries that show only a call come without a potency. The source made the active and inactive calls. Unless noted, the call rests on the fitted dose curve; in most records, active means well fitted curve in the direction sought with a large enough effect; inconclusive means small, poorly fitted or top-dose-only effect, or another doubt; inactive means no such curve, though single readings can be large; an effect the other way counts as inactive or inconclusive. Where a SMILES comes first, the peptide text is derived from it. The star is where a group is joined. AMC = Cc1cc(=O)oc2cc(N*)ccc12; Cbz = O=C(OCc1ccccc1)*
# Columns and labels:
# [1] = target: Catechol O-methyltransferase (Homo sapiens) (UniProt P21964); test: Confirmatory Screen for Target Class Profiling of Small Molecule Inhibitors of Methyltransferases (AID 1745852; calls by dose curve); settings: MTase-Glo luminescence, SAH detection, recombinant enzyme; measured here: COMT max response; stronger effect = lower value
# [2] = target: Guanidinoacetate N-methyltransferase (Homo sapiens) (UniProt Q14353); test: as above; settings: MTase-Glo luminescence, SAH detection, recombinant enzyme; activity change, negative = inhibition: at 57.3 µM (top of the series) unless noted
# [3] = target: Nicotinamide N-methyltransferase (Homo sapiens) (UniProt P40261); test: as above; settings: MTase-Glo luminescence, SAH detection, recombinant enzyme; measured here: NNMT max response; stronger effect = lower value
# [4] = target: Phenylethanolamine N-methyltransferase (Homo sapiens) (UniProt P11086); test: as above; settings: MTase-Glo luminescence, SAH detection, recombinant enzyme; measured here: PNMT max response; stronger effect = lower value
# [5] = target: Glutathione peroxidase 1 (Homo sapiens) (UniProt P07203); test: Primary qHTS Assay for Inhibitors of Recombinant Selenoprotein Glutathione Peroxidase 1 (GPX1) (AID 1845191); further: nearly all actives have a fitted effect of over 65% in size; further: potency means the concentration at half of the fitted maximal effect
# Summary of the method: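 GR-coupled assay: compounds preincubated 30 min at room temperature with GPX1, then reaction started with CHP; final 10 nM GPX1, 1 mM GSH, 0.5 mM CHP, 0.5 mM NADPH, 100 nM GR, 0.01% BSA, pH 7.5 Tris buffer. NADPH fluorescence (340/450 nm) read at 0 and 15 min.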
# [6] = target: Phospholipid hydroperoxide glutathione peroxidase GPX4 (Homo sapiens) (UniProt P36969); test: Primary qHTS Assay for Inhibitors of Recombinant Selenoprotein Glutathione Peroxidase 4 (GPX4) (AID 1845192); further: nearly all actives have a fitted effect of over 65% in size
# Summary of the method: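 GR-coupled assay: recombinant GPX4 preincubated 30 min with compound at room temperature; final 200 nM GPX4, 1 mM GSH, 0.5 mM cumene hydroperoxide, 0.5 mM NADPH, 100 nM GR, 0.01% BSA, pH 7.5 Tris. NADPH fluorescence (340/450 nm) read at 0 and 15 min.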
# [7] = target: Luciferin 4-monooxygenase (Photinus pyralis) (UniProt P08659); test: Primary firefly luciferase (FLuc) qHTS assay for identification of artifact compounds. (AID 1845220); further: nearly all actives have a fitted effect of over 60% in size
# Summary of the method: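 Enzymatic FLuc inhibition assay: compounds pre-exposed to luciferin/ATP (10 uM each) for 15 min, then purified P. pyralis enzyme at 10 nM added. Read-out: luminescence at 5 min.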
# [8] = Primary fluorescence-based thiol-reactive (MSTI) qHTS assay for identification of artifact compounds. (AID 1845221); further: nearly all actives have a fitted effect of over 65% in size; further: potency means the concentration at half of the fitted maximal effect
# Summary of the method: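 Compounds were incubated 1 h at room temperature in the dark with the MSTI probe (4 uM) in PBS pH 7.4, 2% DMSO. Signals were normalized between Acetyl-MSTI and MSTI.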
# [9] = NCATS anti-infectives library activity on HEK293 viability as a counter-qHTS vs the C. elegans viability qHTS (AID 1745854);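 further: HEK293 cells exposed to compounds for 24 hr before the viability read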
# Summary of the method: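 Cytotoxicity in human HEK293 cells is measured by ATP-dependent CellTiter-Glo luminescence following a 24 hr incubation with titrated library compounds at 37C. Top final concentration is 41.7 uM.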
# [10] = Viability counterscreen for antagonist of constitutive androstane receptor (CAR) against the NCATS DSHEA and TCM libraries (AID 1794837);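 further: compound exposure lasted 24 h before viability reading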
# Summary of the method: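 Counterscreen performed in a 1536-well qHTS format using HepG2-CYP2B6-hCAR cells; samples titrated in the presence of 48 uM CITCO, with viability measured fluorometrically (405/540 nm) after 24 h.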
# [11] = Viability counterscreen for agonist of constitutive androstane receptor (CAR) against the NCATS DSHEA and TCM libraries (AID 1794838);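 further: cells exposed to compound for 24 h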
# Summary of the method: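 Multiplexed counterscreen: after 24 h compound exposure with 0.75 uM PK11195, HepG2-CYP2B6-hCAR viability was quantified fluorimetrically (CellTiter-Fluor, 405/540 nm) prior to the ONE-Glo luciferase read.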
# [12] = target: Nuclear receptor subfamily 1 group I member 3 (Homo sapiens) (UniProt Q14994); test: Primary qHTS for agonist of constitutive androstane receptor (CAR) against the NCATS DSHEA and TCM libraries (AID 1794839);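 further: HepG2 cells expressing human CAR with a CYP2B6 reporter plus PK11195 antagonist; luciferase reporter luminescence read with ONE-Glo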
# Summary of the method: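 Concentration–response screen in HepG2-CYP2B6-hCAR cells under 0.75 µM PK11195; 24 h exposure; luminescent reporter signal with multiplexed fluorescent viability.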
# [13] = HepG2 viability counterscreen (readout 2: ATP content) against the NCATS DSHEA and TCM libraries (AID 1794840);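 further: HepG2 cells exposed to substances for about 24 h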
# Summary of the method: (§1)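 After HepG2 cells attach for ~4 h, substances are added and incubated ~24 h at 37C, 5% CO2. GF-AFC fluorescence then CellTiter-Glo luminescence give protease and ATP readouts.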
# [14] = HepG2 viability counterscreen (readout 1: protease activity) against the NCATS DSHEA and TCM libraries (AID 1794841);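 further: cells exposed to compounds for about 24 h before the protease read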
# Summary of the method: as §1
# Sequence of Phenylethanolamine N-methyltransferase (Homo sapiens) (P11086 whole entry, looked up): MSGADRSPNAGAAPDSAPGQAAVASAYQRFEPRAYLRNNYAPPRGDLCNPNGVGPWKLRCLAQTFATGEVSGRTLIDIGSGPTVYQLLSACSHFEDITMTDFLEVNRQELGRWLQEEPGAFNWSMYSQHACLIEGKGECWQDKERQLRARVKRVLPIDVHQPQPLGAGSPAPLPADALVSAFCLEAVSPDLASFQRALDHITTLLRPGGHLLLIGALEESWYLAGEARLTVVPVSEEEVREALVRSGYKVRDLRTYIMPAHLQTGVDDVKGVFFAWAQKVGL
# Sequence of Nicotinamide N-methyltransferase (Homo sapiens) (P40261 whole entry, looked up): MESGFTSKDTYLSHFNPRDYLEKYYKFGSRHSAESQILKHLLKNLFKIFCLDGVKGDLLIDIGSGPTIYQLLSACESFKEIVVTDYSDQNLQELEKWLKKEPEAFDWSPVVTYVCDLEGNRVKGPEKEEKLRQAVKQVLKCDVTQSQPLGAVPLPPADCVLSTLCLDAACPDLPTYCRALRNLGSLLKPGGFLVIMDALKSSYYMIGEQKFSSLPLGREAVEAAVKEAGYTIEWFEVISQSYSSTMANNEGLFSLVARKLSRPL
# Sequence of Phospholipid hydroperoxide glutathione peroxidase GPX4 (Homo sapiens) (P36969 whole entry, looked up): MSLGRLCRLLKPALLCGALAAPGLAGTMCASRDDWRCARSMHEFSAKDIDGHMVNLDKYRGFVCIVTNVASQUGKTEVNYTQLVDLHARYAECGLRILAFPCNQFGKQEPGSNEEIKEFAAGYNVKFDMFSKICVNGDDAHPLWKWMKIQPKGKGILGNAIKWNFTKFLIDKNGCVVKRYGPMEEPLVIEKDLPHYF
# Sequence of Glutathione peroxidase 1 (Homo sapiens) (P07203 whole entry, looked up): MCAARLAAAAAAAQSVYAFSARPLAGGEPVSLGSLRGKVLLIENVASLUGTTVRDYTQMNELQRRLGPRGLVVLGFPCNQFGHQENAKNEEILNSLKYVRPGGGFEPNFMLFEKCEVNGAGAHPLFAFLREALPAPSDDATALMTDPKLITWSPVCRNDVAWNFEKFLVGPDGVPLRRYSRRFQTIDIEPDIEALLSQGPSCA
# Sequence of Catechol O-methyltransferase (Homo sapiens) (P21964 whole entry, looked up): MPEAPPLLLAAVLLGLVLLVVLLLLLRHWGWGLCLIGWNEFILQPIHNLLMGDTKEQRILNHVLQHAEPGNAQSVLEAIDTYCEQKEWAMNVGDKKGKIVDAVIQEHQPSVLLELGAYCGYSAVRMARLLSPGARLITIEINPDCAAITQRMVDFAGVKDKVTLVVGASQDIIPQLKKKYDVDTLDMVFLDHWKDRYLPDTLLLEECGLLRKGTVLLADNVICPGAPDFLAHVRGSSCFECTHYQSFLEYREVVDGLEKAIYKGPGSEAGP
# Sequence of Nuclear receptor subfamily 1 group I member 3 (Homo sapiens) (Q14994 whole entry, looked up): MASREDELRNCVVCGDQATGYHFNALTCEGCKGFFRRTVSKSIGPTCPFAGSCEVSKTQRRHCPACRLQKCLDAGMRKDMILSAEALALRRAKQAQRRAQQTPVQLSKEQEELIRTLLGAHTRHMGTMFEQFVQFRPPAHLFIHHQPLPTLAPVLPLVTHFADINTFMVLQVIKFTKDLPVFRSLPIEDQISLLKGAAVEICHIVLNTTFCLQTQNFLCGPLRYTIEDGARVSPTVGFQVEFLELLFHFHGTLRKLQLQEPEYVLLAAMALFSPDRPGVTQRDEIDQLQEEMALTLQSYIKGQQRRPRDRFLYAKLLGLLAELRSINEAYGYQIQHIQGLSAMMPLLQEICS
compound,measurement,setting,value
COC(=O)[C@H](Cc1cccc(C(=N)N)c1)[C@@H](C)NC(=O)c1ccc(-c2cc[n+]([O-])cc2)cc1,activity,[1],-6.84%
same,"activity change, negative = inhibition",[2],0%
same,activity,[3],1.87%
same,activity,[4],-2.03%
same,Potency,[5],inactive
same,Potency,[6],inactive
same,Potency,[7],inactive
same,Potency,[8],inactive
CC(=O)OC/C(=C/C(=O)O)CC[C@@H]1C(C)=CC(=O)[C@@H]2C(C)(C)CCC[C@@]12C,activity,[1],-62.3%
same,"activity change, negative = inhibition",[2],0%
same,activity,[3],-1.14%
same,activity,[4],-1.13%
same,Potency,[5],inactive
same,Potency,[6],inactive
same,Potency,[7],inactive
same,Potency,[8],inactive
CC1CC(=O)C2=C(O1)OC1(C)CCC3C(C)(C)C4OC4C(=O)C3(C)C1C2 (stereo not given),activity,[1],-27.1%
same,"activity change, negative = inhibition",[2],0%
same,activity,[3],-84.6%
same,activity,[4],-2.49%
same,Potency,[5],inactive
same,Potency,[6],inactive
same,Potency,[7],inactive
same,Potency,[8],16.5 µM (active)
CC(C)(O)C1CC=C(C(=O)OC[C@H]2O[C@@H](OC(=O)C3=CCC(C(C)(C)O)CC3)[C@H](O)[C@@H](O)[C@@H]2O)CC1 (stereo not given in full),activity,[1],-62.1%
same,"activity change, negative = inhibition",[2],-9.84% [at 29.8 µM]
same,activity,[3],-5.04%
same,activity,[4],-5.85%
same,Potency,[5],inactive
same,Potency,[6],inactive
same,Potency,[7],inactive
same,Potency,[8],4.12 µM (active)
CC(C)c1cc2c(c(O)c1O)[C@@]13CCCC(C)(C)C1[C@@H](O)[C@@H]2OC3=O (stereo not given in full),activity,[1],-82.4%
same,"activity change, negative = inhibition",[2],-4.37%
same,activity,[3],-4.78%
same,activity,[4],-0.254%
same,Potency,[5],inactive
same,Potency,[6],inactive
same,Potency,[8],0.927 µM (active)
O=C(NCC(=O)N1CCCC1)Nc1ccc2ccccc2c1,activity,[1],1.31%
same,"activity change, negative = inhibition",[2],-10.4%
same,activity,[3],-23%
same,activity,[4],-8.32%
same,Potency,[5],inactive
same,Potency,[7],inactive
same,Potency,[8],inactive
CC(=O)NC(Cc1c[nH]c2ccccc(=O)c12)C(=O)O (stereo not given),activity,[1],-73.7%
same,"activity change, negative = inhibition",[2],0%
same,activity,[3],3.04%
same,activity,[4],-0.114%
same,Potency,[5],inactive
same,Potency,[7],inactive
same,Potency,[8],5.32 µM (active)
COCc1c(O)c(C(=O)O)c(C)c2c1OC(=O)c1c(C)cc(O)c(CO)c1O2,activity,[1],-62.5%
same,"activity change, negative = inhibition",[2],-4.52%
same,activity,[3],-3.54%
same,activity,[4],-4.35%
same,Potency,[5],inactive
same,Potency,[6],inactive
same,Potency,[7],inactive
same,Potency,[8],5.21 µM (active)
CCc1nn(CCO)c(CC)c1Oc1cc(C#N)cc(C#N)c1,outcome,[9],inactive
same,Potency,[5],inactive
same,Potency,[6],inactive
same,Potency,[7],inactive
same,Potency,[8],inactive
CC(=O)c1c(C)cccc1O[C@@H]1O[C@H](CO)[C@@H](O)[C@H](O)[C@H]1O,activity,[1],-68.9%
same,"activity change, negative = inhibition",[2],-2.96%
same,activity,[3],-4.15%
same,activity,[4],-3.91%
same,Potency,[5],inactive
same,Potency,[7],inactive
Cc1cc(=O)oc2cc(NC(=O)[C@H](CCC(=O)O)NC(=O)[C@H](CC(C)C)NC(=O)[C@H](CC(C)C)NC(=O)OCc3ccccc3)ccc12 (Cbz-Leu-Leu-Glu-{AMC}),activity,[1],-1.08%
same,"activity change, negative = inhibition",[2],0%
same,activity,[3],-71.3%
same,activity,[4],-1.44%
same,Potency,[5],22.7 µM (active)
same,Potency,[7],inactive
same,Potency,[8],inactive
O=C(O)c1cc(C(F)(F)F)ccc1N1CC[C@H](OCc2ccccn2)C1,outcome,[9],inactive
same,Potency,[5],inactive
O=C(O)CC1(O)C(=O)Nc2ccccc21 (stereo not given),activity,[1],0%
same,"activity change, negative = inhibition",[2],0% [at 85.7 µM]
same,activity,[3],4.18%
same,activity,[4],-0.0725%
same,Potency,[5],inactive
same,Potency,[7],inactive
same,Potency,[8],25.1 µM (active)
CC1=CCC(O)C2(C)CCC3C(C)C(=O)OC3C12 (stereo not given),activity,[1],-77%
same,"activity change, negative = inhibition",[2],0%
same,activity,[3],2.91%
same,activity,[4],-2.6%
same,Potency,[5],inactive
same,Potency,[6],inactive
same,Potency,[7],inactive
same,Potency,[8],inactive
COc1cc(C2Oc3c(OC)cc(/C=C/C(=O)OC4CC(O)(C(=O)O)CC(O)C4O)cc3C2CO)ccc1O (stereo not given),activity,[1],-71.9%
same,"activity change, negative = inhibition",[2],-2.32% [at 29.8 µM]
same,activity,[3],-1.14%
same,activity,[4],-2.58%
same,Potency,[5],inactive
same,Potency,[6],inactive
same,Potency,[7],inactive
same,Potency,[8],inactive
CC(=O)O[C@@H]1C[C@@H](C)[C@](O)(CCC2=CC(=O)OC2)[C@@]2(C)CCCC(C)(C)C12 (stereo not given in full),outcome,[10],inactive
same,outcome,[11],inactive
same,outcome,[12],inactive
same,outcome,[13],inactive
same,outcome,[14],inactive
same,Potency,[8],inactive
O=C(OCC1=C[C@@H](O)[C@@H]2C=CO[C@@H](O[C@@H]3O[C@H](CO)[C@@H](O)[C@H](O)[C@H]3O)[C@H]12)c1ccc(O)cc1,outcome,[10],inactive
same,outcome,[11],inactive
same,outcome,[12],inactive
same,outcome,[13],inactive
same,outcome,[14],inactive
same,Potency,[8],10.3 µM (active)
CC1CCC2C(C(=O)O)=CC3(O)CC(C)(C)CC123 (stereo not given),Potency,[5],inactive
same,Potency,[6],inactive
same,Potency,[7],inactive
CC1CC(=O)[C@]2(O)C(C(=O)OCCc3ccc(O)cc3)=CO[C@@H](O[C@@H]3O[C@H](CO)[C@@H](O)[C@H](O)[C@H]3O)[C@H]12 (stereo not given in full),Potency,[5],inactive
same,Potency,[6],inactive
same,Potency,[7],inactive
Cc1ccc(C)c(NC(=O)CNS(=O)(=O)c2ccc3[nH]c(=O)oc3c2)c1,Potency,[5],inactive
same,Potency,[6],inactive
same,Potency,[7],inactive
C/C(=C\CCC(C)(C)O)CCO[C@@H]1O[C@H](CO[C@@H]2O[C@@H](C)[C@H](O)[C@@H](O)[C@H]2O)[C@@H](O)[C@H](O)[C@H]1O,Potency,[5],inactive
same,Potency,[6],inactive
same,Potency,[7],inactive
COC(=O)[C@H](c1ccccc1Cl)N1CCC2SC(=O)C=C2C1 (stereo not given in full),Potency,[5],8.06 µM (active)
same,Potency,[6],inactive
same,Potency,[7],inactive
COc1cc(C(O)C2COC(c3ccc(OC4OC(CO)C(O)C(O)C4O)c(OC)c3)C2CO)ccc1O (stereo not given),Potency,[5],inactive
same,Potency,[6],inactive
same,Potency,[7],inactive
CC(C)C1NC(=O)C2CCCN2C1=O (stereo not given),Potency,[5],inactive
same,Potency,[6],inactive
same,Potency,[7],inactive
COc1cc(/C=C/CO[C@@H]2O[C@H](CO)[C@@H](O)[C@H](O)[C@H]2O)cc(OC)c1O[C@@H]1O[C@H](CO)[C@@H](O)[C@H](O)[C@H]1O,Potency,[5],inactive
same,Potency,[6],inactive
same,Potency,[7],inactive
